# Laboratory results from PubChem BioAssay AID488969 (Vanderbilt High Throughput Screening Facility, 2010).
# Over roughly 110,000 compounds, “z-score” has its median near -0.1; the highest 2% begin near 2. Shown is part of a subset that was picked to be rich in the highest values. Activity calls are given as the source filed them.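 The calls were made as follows: active = z-score in the third read window above 3 or below -3; inactive = the rest.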
# Biological target: Metabotropic glutamate receptor 8 (Rattus norvegicus) (UniProt P70579)
# Assay: mGluR8 Gi/Go-coupled signaling modulation – cell-based, rat, thallium flux, HTS, primary screen (AID 488969)
# Conditions: HEK293 rat mGluR8, GIRK (G protein-gated inwardly rectifying potassium channel) thallium flux, FluoZin2; at 10 µM; stronger effect = higher value; submaximal glutamate (EC20) added with thallium
# Metabotropic glutamate receptor 8 (Rattus norvegicus), sequence (P70579 whole entry, looked up): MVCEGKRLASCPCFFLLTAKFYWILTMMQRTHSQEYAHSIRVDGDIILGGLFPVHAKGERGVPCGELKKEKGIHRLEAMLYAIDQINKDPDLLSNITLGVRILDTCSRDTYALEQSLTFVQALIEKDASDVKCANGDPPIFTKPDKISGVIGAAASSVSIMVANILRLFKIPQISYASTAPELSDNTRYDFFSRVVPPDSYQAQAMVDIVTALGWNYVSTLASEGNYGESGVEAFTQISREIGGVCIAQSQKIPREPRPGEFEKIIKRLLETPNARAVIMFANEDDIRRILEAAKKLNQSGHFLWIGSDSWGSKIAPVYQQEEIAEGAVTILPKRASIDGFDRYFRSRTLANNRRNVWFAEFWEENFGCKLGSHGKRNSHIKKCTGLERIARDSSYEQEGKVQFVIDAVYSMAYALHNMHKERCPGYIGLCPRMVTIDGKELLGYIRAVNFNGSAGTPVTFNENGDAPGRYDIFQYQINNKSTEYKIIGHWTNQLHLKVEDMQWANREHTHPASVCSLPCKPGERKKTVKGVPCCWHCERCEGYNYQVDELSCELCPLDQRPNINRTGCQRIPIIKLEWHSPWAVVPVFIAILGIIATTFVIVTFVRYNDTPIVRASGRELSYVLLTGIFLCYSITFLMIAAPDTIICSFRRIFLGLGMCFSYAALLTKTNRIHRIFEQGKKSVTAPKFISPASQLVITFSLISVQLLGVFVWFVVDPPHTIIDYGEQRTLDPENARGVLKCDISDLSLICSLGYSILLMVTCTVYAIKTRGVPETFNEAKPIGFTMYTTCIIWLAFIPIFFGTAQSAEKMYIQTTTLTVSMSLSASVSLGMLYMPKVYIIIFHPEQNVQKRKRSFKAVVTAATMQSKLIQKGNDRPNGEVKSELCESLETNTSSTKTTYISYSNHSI
row,Compound,z-score
1,O=C(CCCc1c[nH]c2ccccc12)N1CCN(c2ccc(N3CCOCC3)nn2)CC1,-0.501
2,Cc1cc(=O)c2ccccc2[nH]1,0.0595
3,COC(=O)Oc1cncc(C(=O)O)c1,-0.0704
4,CC(C)(C)Nc1nc2nonc2nc1NC(C)(C)C,-0.28
5,c1nc(NCC2CCCO2)c2[nH]cnc2n1 (centres undefined),0.26
6,Cn1c(N)c(C(=O)CCl)c(=O)n(C)c1=O,0.0911
7,Cc1ccc(/C=N/NC(=S)NC(C)C)o1,-0.11
8,Cc1nc2sccc2c(=O)n1-c1cccc(Cl)c1,-0.144
9,COc1ccc2c(c1)c1nc3ccccc3nc1n2CC(=O)OC(C)C,0.485
10,COc1cc(NC(=O)c2cccnc2Sc2ccc(Cl)cc2)cc(OC)c1OC,-0.134
11,CCOc1ccccc1NC(=O)c1cc(S(=O)(=O)N2CCC3(CC2)OCCO3)ccc1F,-0.432
12,CCc1nnc(NC(=O)CSc2nc(-c3ccc(F)cc3)cc(-c3ccccc3)c2C#N)s1,2.35
13,Fc1cccc2sc(Nc3nc4cc5c(cc4s3)OCO5)nc12,5.54 (active)
14,O=C(CCc1ccc(S(=O)(=O)NC2CCCCC2)cc1)N(Cc1ccccc1)Cc1ccccc1,-0.22
15,Cc1ccc(S(=O)(=O)N2CCOCC2)c2nsnc12,-0.358
16,CCOC(=O)N1CCN(Cc2nc(N)nc(Nc3ccccc3C)n2)CC1,-0.106
17,CCC(C)NC(=O)CSc1nc2ccccc2c(=O)n1Cc1ccc(OC)cc1 (centres undefined),3.19 (active)
18,CCCOc1cccc(-c2cc(-c3n[nH]c(=S)n3CC)c3ccccc3n2)c1,4.22 (active)
19,CCOc1ccccc1CNS(=O)(=O)c1ccc2c(c1)oc(=O)n2C,-0.853
20,O=C(NCC(=O)N(Cc1ccco1)C(C(=O)NC1CCCCC1)c1cccnc1)c1ccco1 (centres undefined),0.556
21,CC(C)N(C(=O)Nc1ccc2nccnc2c1)C(C)C,-0.935
22,CCOC(=O)c1[nH]cnc1C(=O)Nc1ccncc1,0.161

row,Compound,z-score
1,O=C(NC(=S)Nc1nc2c(ccc3ccccc32)s1)c1cccs1,2.78
2,Cn1c(=O)cc(OCCCC(=O)NCc2ccc3c(c2)OCO3)c2ccccc21,8.84 (active)
3,Cc1cc(/C=C2\C(=N)N3C(SCc4ccccc4)=NSC3=NC2=O)c(C)n1Cc1ccccc1,0.143
4,CCN1C2=NCCCN2c2ccccc21,0.0152
5,COC(=O)C1(O)CC(C(C)C)=NN1C(=O)c1ccc(Cl)cc1 (centres undefined),0.417
6,O=C(Nc1ccc2nc3n(c(=O)c2c1)CCCC3)c1ccccc1[N+](=O)[O-],-0.424
7,CCOC(=O)C1=NN(C(=O)c2ccc(C)cc2)C(O)(c2ccc(Cl)cc2)C1 (centres undefined),10.4 (active)
8,O=C(O)Cc1csc(Nc2cccc(Cl)c2)n1,0.819
9,Cc1ccc(S(=O)(=O)N2CCC(C(=O)NC3CCCCCC3)CC2)cc1,-0.0732
10,O=C(Nc1ccccc1C(=O)N/N=C/c1ccco1)c1ccccc1Cl,0.924
11,Cc1cc(C)nc(N/N=C/c2ccccc2OCc2cccc(Br)c2)n1,-0.027
12,CCOc1ccccc1-c1nc(C(N)=O)c2[nH]c(=O)n(-c3cccc(C)c3)c2n1,-1.43
13,CCOC(=O)C1=C(C)NC(C)=C(C(=O)OCC)C1C(=O)OCC(=O)N1c2ccccc2CC1C (centres undefined),2.55
14,COc1ccc(NS(=O)(=O)c2cc(NC(=O)c3ccc(C)o3)ccc2N2CCCCC2)cc1,-0.024
15,COc1ccc2c(c1)NC1(O)c3ccccc3C(=O)C21O (centres undefined),0.297
16,CCOc1ccc(-n2c(C)nc3cc(C(=O)NCc4ccco4)ccc32)cc1,0.364
17,Cc1ccc(C2NC(=O)NC(O)(C(F)(F)F)C2C(=O)c2cccs2)o1 (centres undefined),-0.404
18,COc1ccc(OC)c(C2C(C(=O)O)c3ccccc3C(=O)N2C)c1 (centres undefined),0.356
19,O=C(N/N=C/c1ccc2c(c1)OCO2)C1COc2ccccc2O1 (centres undefined),0.435
20,Oc1ccc(N=Nc2c(O)ccc3ccccc23)cc1,-0.0552
21,CC(C)(C)C(=O)NC(=S)NNC(=O)c1sc2ccccc2c1Cl,13.7 (active)
22,CCc1ccc(NC(=S)NNC(=O)c2ccccc2OC(F)F)cc1,3.63 (active)

row,Compound,z-score
1,Cc1cc(C)nc(/N=C2\NC(=O)CC3C(=O)NCCN23)n1 (centres undefined),-0.12
2,O=C(Nc1ccc(Oc2ccc3ccccc3c2)cc1)c1ccco1,0.388
3,CCOC(=O)NC(NC(=O)OCC)C(=O)c1ccccc1,-0.227
4,COc1cc(/C(C)=N/NC(=S)NC(C)C)cc(OC)c1OC,-0.0595
5,CCC/C(=N\NC(=O)c1csc(C)c1C)c1cccs1,0.475
6,CCOc1cccc(OCCCCN2CCOCC2)c1,-0.982
7,Cc1ccc(N2CC(C(=O)Nc3ccncc3)CC2=O)cc1 (centres undefined),-0.196
8,Cc1ccc(Nc2n[nH]c(C)c2[N+](=O)[O-])cc1,-0.101
9,CC(/C=N/NC(=O)c1c(Br)cnn1C)=C\c1ccccc1,3.16 (active)
10,N=c1c2c3c(sc2ncn1Cc1ccccc1)CCCC3,0.187
11,CC1=C(C(=O)OCC2CCCO2)C(c2ccc(C)o2)C2=C(CC(c3ccc(F)cc3)CC2=O)N1 (centres undefined),-3.31 (active)
12,Cc1ccc(N=C(NO)c2nonc2N)cc1,-1.5
13,Cc1ccccc1OCC(=O)O/N=C(\N)Cc1ccc(Cl)cc1,-0.483
14,CC(C)(Oc1ccc(Cl)cc1)C(=O)N1CCN(c2ccccn2)CC1,-0.0555
15,CC(=O)/C(=N\Nc1cccc(Cl)c1)Sc1cccc2cccnc12,0.635
16,c1ccc(CN2C3=NCCCN3c3ccccc32)cc1,2.93
17,COc1ccccc1N(CN1CCCC1=O)C(=O)c1ccccc1F,-0.699
18,CCCc1[nH]nc2c1C(c1ccc(OCCN3CCOCC3)c(OCC)c1)C(C#N)=C(N)O2 (centres undefined),-0.892
19,Cc1ccc(C)n1-c1ccc(C(=O)O)cc1,-1.12
20,O=C(CCc1ccccc1)Nc1nnc(-c2ccc3c(c2)CCCC3)o1,-0.145
21,CC12CCC(C(=O)N(Cc3ccccc3)Cc3ccccc3)(OC1=O)C2(C)C (centres undefined),-0.0292
22,CCNC(=S)N/N=C(\C)c1ccc(N2CCOCC2)cc1,0.245

row,Compound,z-score
1,COc1ccc(NC(=O)CSc2nnc(-c3ccccn3)n2Cc2ccco2)cc1OC,5.76 (active)
2,S=C(NCCc1ccccc1)N1CCN(Cc2ccccc2)CC1,-0.499
3,COC(=O)c1ccccc1Oc1nc(Cl)cc(OC)n1,-0.22
4,Cc1nc(C(F)(F)F)nc(Nc2ccc(Br)cc2)c1C#N,-0.188
5,Cc1ccccc1OCC(=O)O/N=C(\N)Cc1cccs1,3.93 (active)
6,Cc1ccc2c(c1)N(CC(=O)NCc1ccco1)C(=O)CO2,-0.265
7,Cc1ccc(/C=N/n2nnnc2N)cc1[N+](=O)[O-],0.159
8,C=CCSC1=N/C(=C\c2ccsc2)C(=O)S1,-0.538
9,Nc1cc(=O)nc(SCC(=O)N(C2CCCCC2)C2CCCCC2)n1-c1ccccc1,-0.245
10,CCOc1ccc2nc(/N=C/c3c(C)[nH]n(-c4ccc(C)cc4)c3=O)sc2c1,10.6 (active)
11,Cn1c(=O)c2c(nc(CN3CCc4ccccc4C3)n2CC(=O)c2ccccc2)n(C)c1=O,-0.969
12,COc1ccc(CCC(C)NCC2CCCCC2)cc1 (centres undefined),0.819
13,COc1ccc(NS(=O)(=O)c2cc(S(C)(=O)=O)ccc2C)cc1,-0.235
14,CC(NC(=O)Nc1nnc(C(F)(F)F)s1)N1C(=O)C2C3C=CC(C3)C2C1=O (centres undefined),0.0447
15,O=C(NC1(C(F)(F)F)NC(=O)N(Cc2cccnc2)C1=O)c1ccncc1 (centres undefined),2.13
16,CCOC(=O)C1CCCN(C(=O)c2cc3c(-c4cccc(OC)c4)nn(C)c3s2)C1 (centres undefined),-0.832
17,FC(F)(F)c1nnc2ccc(N3CCCC3)nn12,-0.343
18,CCOC(=O)c1nnn(-c2nonc2N)c1-c1cccc2ccccc12,-1.66
19,CNC(=S)N1CCN(c2ccc([N+](=O)[O-])cc2)CC1,-0.188
20,COc1ccccc1NC(=S)NCCc1ccc(Cl)cc1,3.06 (active)
21,Cc1ccc(-c2csc(NC(=S)NC(=O)c3cccs3)n2)cc1,-0.267
22,Cc1ccc(CSc2ncnc3c2cnn3Cc2ccccc2)cc1,-0.449

row,Compound,z-score
1,Cc1nc(SCC(=O)Nc2cc(C)on2)c2c3c(sc2n1)CCCC3,2.03
2,C=CCCC(=O)Nc1nc(C)c(-c2csc(Nc3ccc(Cl)cc3Cl)n2)s1,-0.203
3,Cc1onc(-c2ccccc2)c1C(=O)Nc1sc2c(c1C#N)CCC(C)C2 (centres undefined),0.289
4,C=C(C)CNC(=S)N/N=C(\C)c1ccc(-n2ccnc2)cc1,-0.342
5,Cc1scc(-c2n[nH]c(=S)n2C(C)c2ccccc2)c1C (centres undefined),-1.43
6,O=C(CSc1nc2c(c(C(F)(F)F)n1)CCc1ccccc1-2)NCc1ccc(F)cc1,0.759
7,Cc1c(C(=O)O)[nH]c2c1C(=O)CC(c1ccc(Cl)cc1)C2 (centres undefined),5.28 (active)
8,O=C(Cn1[nH]c(=O)c2ccccc2c1=O)NCc1cccnc1,-0.377
9,O=C(/C=C/c1ccccc1)NC(NC(=S)Nc1cc(Cl)ccc1Cl)C(Cl)(Cl)Cl (centres undefined),5.83 (active)
10,Cn1c2ccccc2c(=O)c2c(=O)n(-c3ccccc3)c(C3CCCCC3)nc21,-1.31
11,O=C(CSc1ccc(-c2ccc(F)cc2)nn1)NCc1ccco1,-0.746
12,O=C(CSc1ncccn1)Nc1ccc(N2CCOCC2)cc1,-0.202
13,O=C1Nc2ccccc2S/C1=C/Nc1cccc(Cl)c1,-0.29
14,CCCOc1cccc(C(=O)NC(=S)Nc2ccccc2)c1,0.0309
15,CCN(C(=O)c1ccco1)c1nc(CC(=O)Nc2ccc(Cl)cc2)cs1,-0.635
16,COCCCNC(=S)N1CCN(C(=O)c2ccco2)CC1,-0.034
17,O=C(Nc1ccc2c(c1)OCO2)N1CCN(C(=O)C2CCCO2)CC1 (centres undefined),2.05
18,CCn1c2ccccc2c2cc(/C=N/n3cn[nH]c3=S)ccc21,11.5 (active)
19,Cc1ccc2c(CC(=O)NCc3ccc4c(c3)OCO4)coc2c1,0.281
20,S=c1[nH]nc(-c2ccccc2)n1/N=C/c1cccs1,0.587
21,COc1ccc(NC(=S)N2CCC(N(C)CCN3CCOCC3)CC2)cc1Cl,-0.269
